This passage reports Potency results from PubChem BioAssay (Tox21).

Inconclusive results are not listed. Activity calls are given as the source filed them. Unless noted, the call rests on the fitted dose curve.

Assay [1] is described as follows: Nuclear factor erythroid 2-related factor 2/antioxidant responsive element (Nrf2/ARE) small molecule agonists: qHTS cell viability counter screen in human keratinocytes (AID 1919968; active means well fitted curve in the direction sought with a large enough effect in the repeat runs; an effect the other way counts as inactive or inconclusive; further: nearly all actives have a fitted effect of over 55% in size). Summed up: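 Cytotoxicity was multiplexed with the Nrf2/ARE luciferase assay in the same wells. Stably transfected HaCaT keratinocytes were treated with test compounds for 23 h at 37 C. Cell viability was then measured by CellTiter-Fluor fluorescence.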
For orientation: Quantitative high-throughput screening tests each substance at several concentrations.

The target in assay [2] is KiSS-1 receptor (Homo sapiens) (UniProt Q969F8). The assay is described as follows: Human kisspeptin (KISS1R) small molecule agonists, calcium flux assay in KISS1R-HEK293 cells (AID 1920064; active means well fitted curve in the direction sought with a large enough effect in the repeat runs; an effect the other way counts as inactive or inconclusive). In outline:
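Agonist activity is monitored as intracellular calcium rise in engineered HEK293 cells carrying human KISS1R. Cells are dye-loaded for 1 h at 37 C before compound addition, and fluorescence is recorded for 3 min.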
A general note: A change in cytosolic calcium serves as a functional read-out for many receptors and channels.

Assay [3] is described as follows: G protein-coupled receptor (GPCR) small molecule agonists, calcium flux assay: HEK293 wild type cell line counter screen (AID 1920065). Summed up: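 Seed cells, incubate 18 h (37 C, 5% CO2); add calcium dye, 1 h at 37 C; pin-transfer compounds, ATP control or DMSO; read fluorescence 480/540 nm each second for 3 min.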
Assay [4] can be described thus: p53 small molecule agonists, cell-based qHTS assay with human liver microsomes (AID 1963577). Summed up: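 p53RE-bla reporter cells were pre-incubated 5 h at 37 C, then treated with compounds plus human liver microsomes (0.5 mg/mL final) and NADPH (0.5 mg/mL final) for 16 h at 37 C. Beta-lactamase activity was read by LiveBLAzer fluorescence after 2 h at room temperature.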

Assay [5] is described as follows: p53 small molecule agonists, cell-based qHTS assay with rat liver microsomes (AID 1963578). Summed up: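 p53RE-bla cells were exposed to compounds together with rat liver microsomes (0.5 mg/mL final) and NADPH (0.5 mg/mL final) for 16 h at 37 C, then read by LiveBLAzer beta-lactamase fluorescence after 2 h at room temperature.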
The nature of assay [6]: p53 small molecule agonists, cell-based qHTS assay with human liver microsomes: qHTS cell viability counter screen (AID 1963579). Further: nearly all actives have a fitted effect of over 45% in size. Summed up: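 p53RE-bla cells (4,000/well) were pre-incubated 5 h at 37 C, then given compounds in DMSO plus human liver microsomes (0.5 mg/mL final) and NADPH (0.5 mg/mL final) for 16 h at 37 C. Viability was read by CellTiter-Glo luminescence.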

Assay [7] in a line: p53 small molecule agonists, cell-based qHTS assay with rat liver microsomes: qHTS cell viability counter screen (AID 1963580). Further: nearly all actives have a fitted effect of over 45% in size. Summed up:
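Counter screen for cytotoxicity under metabolic activation: rat liver microsomes and NADPH, 0.5 mg/mL final each, added with compounds to p53RE-bla HCT-116 cells; 16 h at 37 C, then ATP luminescence read.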

Assay [8] is described as follows: p53 small molecule agonists, cell-based qHTS assay: qHTS cell viability counter screen (AID 1963581). Further: nearly all actives have a fitted effect of over 45% in size. Summed up: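 Viability was counter-screened in parallel with the p53 agonist reporter by measuring intracellular ATP luminescence in the same HCT-116 p53RE-bla wells after 16 h compound treatment at 37 C.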
Assay [9] can be described thus: p53 small molecule agonists, cell-based qHTS assay (AID 1963582; active means well fitted activation curve with a large enough effect in the signal ratio in the repeat runs, not every such curve was filed as active; the % refers to the signal ratio). Summed up: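 Cells carrying a p53-responsive bla reporter are treated with test compounds for 16 h at 37 C; beta-lactamase activity is then detected with LiveBLAzer B/G FRET substrate after 2 h at room temperature.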
A short description of assay [10]: cAMP Responsive Elements (CRE) small molecule agonists, cell-based qHTS assay (AID 1963590). Summed up:
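Cells carrying a CRE-driven beta-lactamase reporter (HEK 293T) are seeded, incubated overnight (18 h), and treated with test compounds for 3 h at 37 C; reporter activity is then detected with a FRET substrate after 2 h at room temperature.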

Assay [11] can be described thus: cAMP Responsive Elements (CRE) small molecule antagonists, cell-based qHTS assay (AID 1963591; active means well fitted inhibition curve with a large enough effect in the signal ratio in the repeat runs, not every such curve was filed as active; the % refers to the signal ratio). Summed up: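 Cells (CRE-bla HEK 293T, DMEM with 10% dialyzed FBS and 25 mM HEPES) are seeded and incubated 18 h. Compounds are added with NKH477 agonist at 0.25 uM final for 3 h, then FRET substrate for 2 h.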
The target of assay [12] is Beta-2 adrenergic receptor (Homo sapiens) (UniProt P07550). The assay is described as follows: Adrenergic beta2 receptor (ADRB2) small molecule antagonists, cell-based qHTS assay (AID 1963592). Further: series mostly up to about 92 µM; nearly all actives have a fitted effect of over 50% in size. In outline: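 Assay format: CHO-ADRB2 cells, 18-20hr seeding at 37C/5% CO2, then compound plus 1nM isoproterenol agonist mix for 0.5hr RT. Homogeneous time-resolved fluorescence cAMP detection after 1hr, expressed as 665/615 nm ratio.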

The target is the same in assay [13]. The assay is described as follows: Adrenergic beta2 receptor (ADRB2) small molecule agonists, cell-based qHTS assay (AID 1963593).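 Further: CHO cells stably overexpressing human ADRB2.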 In outline:
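CHO cells stably over-expressing ADRB2 were plated overnight at 37C, then dosed with compounds plus a stimulation mix containing 100uM IBMX and 25uM Ro-20-1724 for 0.5hr at room temperature. cAMP was measured by HTRF competition, 1hr.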

Assay [14] deals with D(2) dopamine receptor (Homo sapiens) (UniProt P14416). Kind of assay: Dopamine D2 receptor (DRD2) small molecule agonists, cell-based qHTS assay (AID 1963594). Further: nearly all actives have a fitted effect of over 35% in size. In outline: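 HEK293 cells stably expressing DRD2 were cultured 24 h at 37 C, then given Ro20-1724 (0.1 mM final) and compounds for 10 min at room temperature. NKH477 (200nM) was then added for 30 min. cAMP was read by HTRF.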

A short description of assay [15]: Nuclear factor erythroid 2-related factor 2/antioxidant responsive element (Nrf2/ARE) small molecule agonists: luciferase reporter gene qHTS assay in human keratinocytes (AID 1919969). Further: nearly all actives have a fitted effect of over 35% in size. Background: A reporter such as luciferase makes a cellular process visible.
Assay [16] addresses 5-hydroxytryptamine receptor 2A (Homo sapiens) (UniProt P28223). Kind of assay: 5-hydroxytryptamine receptor 2A (HTR2A) small molecule antagonists, cell-based qHTS assay (AID 1963586). Further: nearly all actives have a fitted effect of over 45% in size. Further: potency means the concentration at half of the fitted maximal effect. Summed up: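 CHO cells stably expressing human HTR2A were plated for 18 h at 37 C, then loaded with calcium dye for 1 h. Compounds were preincubated 5 min at room temperature before DOI (4 nM solution) was added. Kinetic fluorescence was read for 3 min.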

The target is the same in assay [17]. The assay is described as follows: 5-hydroxytryptamine receptor 2A (HTR2A) small molecule agonists, cell-based qHTS assay (AID 1963587). Further: nearly all actives have a fitted effect of over 30% in size. Summed up:
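HTR2A-CHO cells, plated 18 h at 37 C/5% CO2, dye-loaded 1 h at 37 C; compounds in DMSO added by pin tool (agonist mode). Intracellular calcium flux read as kinetic fluorescence on FDSS over 2 min at 1 s intervals.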

Assay [18] addresses Muscarinic acetylcholine receptor M1 (Homo sapiens) (UniProt P11229). Kind of assay: Cholinergic receptor muscarinic 1 (CHRM1) small molecule antagonists, cell-based qHTS assay (AID 1963588). Further: nearly all actives have a fitted effect of over 40% in size. Summed up:
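Compounds were tested at 15 concentrations in three independent runs. Dye-loaded CHRM1-CHO cells were exposed 5 min at room temperature before stimulation by acetylcholine added at 50nM. Intracellular calcium was read kinetically on FDSS for 3 min.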

Assay [19] shares this target. The assay is described as follows: Cholinergic receptor muscarinic 1 (CHRM1) small molecule agonists, cell-based qHTS assay (AID 1963589). Further: nearly all actives have a fitted effect of over 35% in size. Summed up: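 Cells were plated and incubated 18 h at 37 C/5% CO2, loaded with calcium dye for 1 h at 37 C, then treated with compounds in DMSO. Fluorescence was recorded kinetically at 1 sec intervals.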
The target in assay [20] is D(2) dopamine receptor (Homo sapiens) (UniProt P14416). Kind of assay: Dopamine D2 receptor (DRD2) small molecule antagonists, cell-based qHTS assay (AID 1963595; active means well fitted inhibition curve with a large enough effect in the signal ratio in the repeat runs, with a control signal flat; the % refers to the signal ratio). Summed up: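 HTRF cAMP read-out at 665 and 620 nm emission (340 nm excitation). Antagonist mode: compounds were tested against 12 nM quinpirole in DRD2-HEK293 cells, with 200 nM NKH477 raising cAMP and 0.1 mM Ro20-1724 blocking its breakdown.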

Chain of D(2) dopamine receptor (Homo sapiens) (P14416 whole entry, looked up): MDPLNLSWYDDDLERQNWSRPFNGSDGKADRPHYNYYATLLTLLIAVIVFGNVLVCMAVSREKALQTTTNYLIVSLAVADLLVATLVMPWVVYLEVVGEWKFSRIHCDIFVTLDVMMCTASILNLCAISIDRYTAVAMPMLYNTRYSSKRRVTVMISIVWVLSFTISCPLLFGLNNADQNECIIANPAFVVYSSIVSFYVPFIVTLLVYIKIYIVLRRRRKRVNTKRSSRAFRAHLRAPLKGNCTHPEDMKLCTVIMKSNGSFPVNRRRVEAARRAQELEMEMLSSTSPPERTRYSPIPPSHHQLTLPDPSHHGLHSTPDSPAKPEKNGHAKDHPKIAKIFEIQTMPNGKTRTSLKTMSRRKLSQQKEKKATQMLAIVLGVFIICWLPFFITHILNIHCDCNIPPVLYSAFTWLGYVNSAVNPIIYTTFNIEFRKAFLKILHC
Chain of Beta-2 adrenergic receptor (Homo sapiens) (P07550 whole entry, looked up): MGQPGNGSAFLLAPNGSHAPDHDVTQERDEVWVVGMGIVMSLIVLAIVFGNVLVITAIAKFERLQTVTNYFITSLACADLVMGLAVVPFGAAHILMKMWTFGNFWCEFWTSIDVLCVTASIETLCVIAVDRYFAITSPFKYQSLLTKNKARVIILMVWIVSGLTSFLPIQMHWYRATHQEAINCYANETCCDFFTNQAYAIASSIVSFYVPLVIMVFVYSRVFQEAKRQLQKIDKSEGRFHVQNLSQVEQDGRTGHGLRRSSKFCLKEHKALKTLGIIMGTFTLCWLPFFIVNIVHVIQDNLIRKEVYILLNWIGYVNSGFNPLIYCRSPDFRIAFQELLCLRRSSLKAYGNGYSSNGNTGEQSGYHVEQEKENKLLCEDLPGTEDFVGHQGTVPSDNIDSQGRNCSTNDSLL
Chain of Muscarinic acetylcholine receptor M1 (Homo sapiens) (P11229 whole entry, looked up): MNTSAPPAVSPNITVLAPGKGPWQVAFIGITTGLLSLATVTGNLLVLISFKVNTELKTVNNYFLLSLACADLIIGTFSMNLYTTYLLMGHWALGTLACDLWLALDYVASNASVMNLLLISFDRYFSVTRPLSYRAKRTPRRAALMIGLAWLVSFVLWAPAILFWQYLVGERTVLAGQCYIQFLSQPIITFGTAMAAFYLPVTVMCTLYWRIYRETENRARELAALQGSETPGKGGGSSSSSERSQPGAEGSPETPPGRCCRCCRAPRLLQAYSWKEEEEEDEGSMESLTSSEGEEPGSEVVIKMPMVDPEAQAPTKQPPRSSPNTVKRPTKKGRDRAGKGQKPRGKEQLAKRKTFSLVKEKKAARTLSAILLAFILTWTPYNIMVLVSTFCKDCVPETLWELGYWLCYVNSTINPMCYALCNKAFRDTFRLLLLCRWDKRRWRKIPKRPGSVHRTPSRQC
Chain of KiSS-1 receptor (Homo sapiens) (Q969F8 whole entry, looked up): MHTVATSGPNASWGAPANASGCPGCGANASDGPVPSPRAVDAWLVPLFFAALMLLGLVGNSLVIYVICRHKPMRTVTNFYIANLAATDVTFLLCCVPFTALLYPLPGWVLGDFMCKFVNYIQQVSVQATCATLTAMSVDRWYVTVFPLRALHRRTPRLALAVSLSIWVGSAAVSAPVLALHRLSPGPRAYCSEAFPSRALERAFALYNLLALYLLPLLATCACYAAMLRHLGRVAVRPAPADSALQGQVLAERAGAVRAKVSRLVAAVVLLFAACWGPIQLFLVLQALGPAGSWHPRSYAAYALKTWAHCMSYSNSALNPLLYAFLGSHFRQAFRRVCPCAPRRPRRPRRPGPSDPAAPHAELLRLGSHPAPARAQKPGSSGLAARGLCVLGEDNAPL
Chain of 5-hydroxytryptamine receptor 2A (Homo sapiens) (P28223 whole entry, looked up): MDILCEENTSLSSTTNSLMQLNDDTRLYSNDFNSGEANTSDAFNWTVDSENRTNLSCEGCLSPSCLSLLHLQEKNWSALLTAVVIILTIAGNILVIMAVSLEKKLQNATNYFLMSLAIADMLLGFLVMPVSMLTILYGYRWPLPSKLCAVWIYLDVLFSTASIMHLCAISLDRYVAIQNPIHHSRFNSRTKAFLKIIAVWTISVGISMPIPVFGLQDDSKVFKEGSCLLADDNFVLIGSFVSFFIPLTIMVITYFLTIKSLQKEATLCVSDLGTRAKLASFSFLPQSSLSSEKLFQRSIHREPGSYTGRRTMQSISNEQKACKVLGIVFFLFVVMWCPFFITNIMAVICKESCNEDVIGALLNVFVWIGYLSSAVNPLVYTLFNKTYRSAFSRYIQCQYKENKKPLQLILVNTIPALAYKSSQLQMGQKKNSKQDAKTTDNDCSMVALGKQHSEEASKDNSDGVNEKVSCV

Turning to `CCOC(=O)c1ccc(N)cc1`, the Potency result in [1], in assay [2], in assay [3], in assay [4], in [5] and in assay [6] was “inactive” each time. Besides, the Potency entry in [7], in assay [8], in assay [9], in assay [10], in assay [11] and in [12] was “inactive” throughout. Also, the Potency entry in assay [13] and in assay [14] was “inactive” in each case.
For `O=C(O)CCS`, the Potency result in [1], in assay [15], in assay [3], in assay [4], in assay [5] and in assay [6] was “inactive” throughout. In addition, the Potency result in assay [8], in assay [9], in assay [17], in assay [18], in [19] and in [10] was “inactive” in each case. Further, the Potency entry in assay [11], in assay [12], in assay [13], in assay [14] and in [20] was “inactive” in each case. Besides, the Potency in [16] is 3.41 µM (active).
As for `C=CCCC`, the Potency result in assay [1], in assay [2], in assay [3], in [4], in [5] and in [6] was “inactive” in each case. Also, the Potency entry in assay [7], in assay [8], in [9], in assay [16], in assay [17] and in assay [19] was “inactive” throughout. For the same compound, the Potency result in [10], in assay [12], in assay [14] and in assay [20] was “inactive” each time.
Take `CC(=O)C1(C)CC2=C(CCCC2(C)C)CC1C` (centres undefined): the Potency result in [1], in [2], in assay [3], in assay [4], in [5] and in assay [6] was “inactive” throughout. In addition, the Potency entry in [7], in assay [8], in assay [9], in assay [16], in assay [17] and in assay [18] was “inactive” throughout. Besides, the Potency entry in assay [19], in assay [10], in assay [11], in assay [12], in assay [13] and in assay [14] was “inactive” throughout. Besides, the Potency result in assay [20] is “inactive”.
Consider `NCC1CCCC(CN)C1` (centres undefined), for which the Potency entry in assay [1], in assay [2], in [3], in assay [4], in assay [5] and in assay [6] was “inactive” in each case. Moreover, the Potency result in assay [7], in [8], in assay [9], in [16], in assay [17] and in assay [19] was “inactive” throughout. Moreover, the Potency entry in assay [10], in [11], in assay [12], in assay [13] and in assay [20] was “inactive” each time.
Take `COC(=O)/C=C(/C)N`: the Potency result in assay [1], in assay [2], in [3], in [4], in [5] and in assay [6] was “inactive” throughout. Further, the Potency entry in assay [7], in [8], in assay [9], in assay [16], in [18] and in assay [19] was “inactive” each time. Further, the Potency entry in assay [10], in assay [11], in [12] and in [13] was “inactive” each time.
In the case of `CC(C)(C)c1ccc(CCC=O)cc1`, the Potency result in assay [1], in [2], in assay [3], in assay [4], in assay [5] and in [6] was “inactive” each time. The Potency entry in assay [7], in assay [8], in assay [9], in assay [16], in assay [17] and in assay [18] was “inactive” throughout. Further, the Potency result in assay [19], in [10], in assay [11], in [14] and in assay [20] was “inactive” throughout.
Take `O=C(O[C@@H]1Cc2c(O)cc(O)cc2O[C@@H]1c1cc(O)c(O)c(O)c1)c1cc(O)c(O)c(O)c1`: the Potency result in [1], in [2], in assay [3], in assay [4], in assay [5] and in assay [6] was “inactive” each time. Also, the Potency result in assay [7], in assay [8], in assay [9], in [16], in assay [17] and in [18] was “inactive” each time. For the same compound, the Potency entry in assay [19], in assay [10], in assay [11], in assay [14] and in [20] was “inactive” in each case.
